The source of these data is PubChem BioAssay (EPA / NIEHS).

Read-out in assay [1]: Urokinase-type plasminogen activator receptor (uPAR), PLAUR (gene 5329)
As to the kind of experiment: BSK_BE3C_uPAR: BioMAP Diversity Plus: BE3C Assay for Urokinase-type plasminogen activator receptor (uPAR) Biomarker Activity (AID 2283039).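 As to outcome: uPAR protein level measured by ELISA on the cells; cells exposed to compound for one day before measurement.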 To be noted: primary human bronchial epithelial cells; actives raise or lower the signal. In short, it runs like this:
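Chemically treated human bronchial epithelial cells (lung primary) are assayed for uPAR by ELISA after 24 h, with data fitted in both directions using DMSO as negative control.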

Read-out in assay [2]: Interleukin-6 (IL6), IL6 (gene 3569)
Briefly: BSK_CASM3C_IL6: BioMAP Diversity Plus: CASM3C Assay for Interleukin-6 (IL6) Biomarker Activity for (AID 2283040). To be noted: primary human coronary artery smooth muscle cells; actives raise or lower the signal.

Read-out in assay [3]: Tissue plasminogen activator (tPA), PLAT (gene 5327)
Briefly: BSK_BE3C_tPA: BioMAP Diversity Plus: BE3C Assay for Tissue plasminogen activator (tPA) Biomarker Activity (AID 2283041).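 As to outcome: tPA level quantified by ELISA one day after compound addition.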 Particulars: primary human bronchial epithelial cells; actives raise or lower the signal. In short, it runs like this:
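Using human lung primary bronchial epithelial cells, tPA was measured by ELISA 24 h after dosing; data fitted relative to DMSO.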

Read-out in assay [4]: Interleukin-8 (IL8), CXCL8 (gene 3576)
As to the kind of experiment: BSK_CASM3C_IL8: BioMAP Diversity Plus: CASM3C Assay for Interleukin-8 (IL8) Biomarker Activity (AID 2283042).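 Also: IL-8 protein level quantified by ELISA.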 To be noted: primary human coronary artery smooth muscle cells; actives raise or lower the signal.

Read-out in assay [5]: Human Leukocyte Antigen - DR isotype (HLADR), HLA-DRA (gene 3122)
Briefly: BSK_CASM3C_HLADR: BioMAP Diversity Plus: CASM3C Assay for Human Leukocyte Antigen - DR isotype (HLADR) Biomarker Activity (AID 2283043).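 Also: cell-surface HLA-DR protein level quantified by ELISA.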 Particulars: primary human coronary artery smooth muscle cells; actives raise or lower the signal.

Read-out in assay [6]: Macrophage colony-stimulating factor (MCSF), CSF1 (gene 1435)
Briefly: BSK_CASM3C_MCSF: BioMAP Diversity Plus: CASM3C Assay for Macrophage colony-stimulating factor (MCSF) Biomarker Activity (AID 2283044).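 Also: M-CSF protein amount quantified by ELISA after 24 h exposure.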 Particulars: primary human coronary artery smooth muscle cells; actives raise or lower the signal.

Read-out in assay [7]: Low-density lipoprotein receptor (LDLR), LDLR (gene 3949)
Briefly: BSK_CASM3C_LDLR: BioMAP Diversity Plus: CASM3C Assay for Low-density lipoprotein receptor (LDLR) Biomarker Activity (AID 2283045).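 Also: LDLR protein level on the cell surface quantified by ELISA.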 To be noted: primary human coronary artery smooth muscle cells; actives raise or lower the signal.

Read-out in assay [8]: Monocyte Chemoattractant Protein-1 (MCP1), CCL2 (gene 6347)
As to the kind of experiment: BSK_CASM3C_MCP1: BioMAP Diversity Plus: CASM3C Assay for Monocyte Chemoattractant Protein-1 (MCP1) Biomarker Activity (AID 2283046).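 Also: MCP-1 level quantified by ELISA 24 h after dosing.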 To be noted: primary human coronary artery smooth muscle cells; actives raise or lower the signal.

Assay [9] can be described thus: BSK_CASM3C_Proliferation: Cell Proliferation Assessment in the BioMAP Diversity Plus: CASM3C Assay (AID 2283047).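 Also: sulforhodamine B total protein stain as relative cell number at 560 nm; sub-confluent cells exposed 48 h before staining; fitted both ways against DMSO so gain or loss of cell number.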 Particulars: primary human coronary artery smooth muscle cells.
Read-out in assay [10]: Monokine induced gamma interferon (MIG), CXCL9 (gene 4283)
Briefly: BSK_CASM3C_MIG: BioMAP Diversity Plus: CASM3C Assay for Monokine induced gamma interferon (MIG) Biomarker Activity (AID 2283048).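 Also: MIG protein level measured by ELISA.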 To be noted: primary human coronary artery smooth muscle cells; actives raise or lower the signal.

Read-out in assay [11]: serum amyloid A (SAA), SAA1 (gene 6288)
As to the kind of experiment: BSK_CASM3C_SAA: BioMAP Diversity Plus: CASM3C Assay for serum amyloid A (SAA) Biomarker Activity (AID 2283049).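 Also: SAA protein level quantified by ELISA.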 To be noted: primary human coronary artery smooth muscle cells; actives raise or lower the signal.

A short description of assay [12]: BSK_CASM3C_SRB: Viability Assessment in the BioMAP Diversity Plus: CASM3C Assay (AID 2283050).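 Also: total protein by SRB staining as cytotoxicity measure in parallel cultures; cells exposed to compound for 24 h.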 To be noted: primary human coronary artery smooth muscle cells.
Read-out in assay [13]: Thrombomodulin, THBD (gene 7056)
Briefly: BSK_CASM3C_Thrombomodulin: BioMAP Diversity Plus: CASM3C Assay for Thrombomodulin Biomarker Activity (AID 2283051).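 Also: thrombomodulin protein level measured by ELISA 24 h after dosing.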 To be noted: primary human coronary artery smooth muscle cells; actives raise or lower the signal.

Read-out in assay [14]: Tissue Factor, F3 (gene 2152)
As to the kind of experiment: BSK_CASM3C_TissueFactor: BioMAP Diversity Plus: CASM3C Assay for Tissue Factor Biomarker Activity (AID 2283052).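 Also: cell surface tissue factor protein level read by ELISA.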 To be noted: primary human coronary artery smooth muscle cells; actives raise or lower the signal.

Read-out in assay [15]: Interferon-gamma inducible Protein 10 (IP10), CXCL10 (gene 3627)
As to the kind of experiment: BSK_hDFCGF_IP10: BioMAP Diversity Plus: hDFCGF Assay for Interferon-gamma inducible Protein 10 (IP10) Biomarker Activity (AID 2283053). To be noted: primary human foreskin fibroblasts; actives raise or lower the signal. In short, it runs like this: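 Chemical-treated human skin fibroblasts (primary) were sampled at 24 h for IP-10 by ELISA. Both increases and decreases relative to DMSO were scored.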

Read-out in assay [16]: Urokinase-type plasminogen activator receptor (uPAR), PLAUR (gene 5329)
As to the kind of experiment: BSK_CASM3C_uPAR: BioMAP Diversity Plus: CASM3C Assay for Urokinase-type plasminogen activator receptor (uPAR) Biomarker Activity (AID 2283054).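 Also: cell-surface uPAR protein level quantified by ELISA.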 To be noted: primary human coronary artery smooth muscle cells; actives raise or lower the signal.

Read-out in assay [17]: Vascular cell adhesion molecule 1 (VCAM1), VCAM1 (gene 7412)
Briefly: BSK_CASM3C_VCAM1: BioMAP Diversity Plus: CASM3C Assay for Vascular cell adhesion molecule 1 (VCAM1) Biomarker Activity (AID 2283055).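 Also: VCAM-1 protein level quantified by ELISA on the cells.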 Particulars: primary human coronary artery smooth muscle cells; actives raise or lower the signal.

Read-out in assay [18]: Collagen III, COL3A1 (gene 1281)
Briefly: BSK_hDFCGF_CollagenIII: BioMAP Diversity Plus: hDFCGF Assay for Collagen III Biomarker Activity (AID 2283056). Particulars: primary human foreskin fibroblasts; actives raise or lower the signal. The procedure, abridged:
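ELISA readout of Collagen III in human dermal (foreskin) fibroblasts, taken 24 h post-treatment. Gain or loss relative to DMSO vehicle fitted in both directions.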

Read-out in assay [19]: Epidermal growth factor receptor (EGFR), EGFR (gene 1956)
As to the kind of experiment: BSK_hDFCGF_EGFR: BioMAP Diversity Plus: hDFCGF Assay for Epidermal growth factor receptor (EGFR) Biomarker Activity (AID 2283057). To be noted: primary human foreskin fibroblasts; actives raise or lower the signal. The procedure, abridged: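 Cell-based multiplexed assay in primary human foreskin fibroblasts. EGFR is read by ELISA 24 h after treatment and compared with DMSO controls.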

Read-out in assay [20]: Interleukin-8 (IL8), CXCL8 (gene 3576)
Briefly: BSK_hDFCGF_IL8: BioMAP Diversity Plus: hDFCGF Assay for Interleukin-8 (IL8) Biomarker Activity (AID 2283058). To be noted: primary human foreskin fibroblasts; actives raise or lower the signal. The procedure, abridged: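 IL-8 levels read by ELISA at 24 hours after dosing human skin fibroblast cultures. Parallel SRB staining assessed overt cytotoxicity, and gain or loss of signal was fitted against DMSO control.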

In general, AC50 refers to the concentration giving half of the maximal activity seen.

Where “and” joins values, the source holds several entries; their conditions need not be identical. Equal values may be shown once. Where a structure was tested more than once in an assay, its records may differ in their call. Calls of active or inactive are those of the source. The calls were made as follows: active = hit-call score of the fitted dose curve at least 0.9, where 1 is the maximum; inactive = score below 0.9.

For `CCCN(CCC)c1c([N+](=O)[O-])cc(S(N)(=O)=O)cc1[N+](=O)[O-]`, the AC50 in [1] was 38.1 µM (active) [middle of 4 runs]; in [2], 35.2 µM (active) [middle of 4 runs]; in assay [3] it was 30.3 µM (active) [middle of 4 runs]; in assay [4] it was 33.5 µM (active) [middle of 4 runs]; in assay [5], 34.4 µM (active) [middle of 4 runs]; in [6] it was 36.1 µM (active) [middle of 4 runs]. Further, the AC50 in assay [7] was 39.7 µM (active); in assay [8] it was 37.1 µM (active) [middle of 4 runs]; in assay [9], 35.1 µM (active) [middle of 4 runs]; in assay [10] it was 34.7 µM (active) [middle of 4 runs]; in assay [11], 37.1 µM (active) [middle of 4 runs]; in [12], 35.6 µM (active) [middle of 4 runs]. Also, the AC50 in assay [13] was 37.6 µM (active) and 34.1 µM (active); in assay [14], 21.1 µM (active) and 34.7 µM (active) and 30.7 µM (active); in assay [15], 32.5 µM (active) and 31.4 µM (active); in assay [16], 34.5 µM (active) [middle of 4 runs]; in assay [17], 36.4 µM (active) [middle of 4 runs]; in assay [18], 30.9 µM (active) and 16.5 µM (active). In addition, the AC50 in assay [20] was 34.5 µM (active). In addition, the result in [7], in assay [13], in assay [14], in [15], in [18] and in assay [19] was inactive. For the same molecule, in assay [20], the result was inactive.
`COc1nc(C)nc(NC(=O)NS(=O)(=O)c2ccccc2Cl)n1`: the result in assay [1], in assay [2], in assay [3], in assay [4], in [5] and in assay [6] was inactive. For the same molecule, the outcome in assay [7], in assay [8], in assay [9], in assay [10], in [11] and in assay [12] was inactive. Besides, the outcome in [13], in assay [14], in assay [15], in assay [16], in [17] and in assay [18] was inactive. The result in assay [19] and in [20] was inactive. Moreover, in assay [8], the AC50 was 507 nM (active).
Take `COc1nc(C)nc(NC(=O)NS(=O)(=O)c2ccccc2CCC(F)(F)F)n1`: the outcome in assay [1], in [2], in assay [3], in assay [4], in assay [5] and in [6] was inactive. The outcome in assay [7], in [8], in assay [9], in assay [10], in assay [11] and in [12] was inactive. The result in [13], in [14], in assay [16], in assay [17], in assay [18] and in [19] was inactive. The outcome in assay [20] was inactive. The AC50 in [15] is 148 nM (active) and 33.8 µM (active) and 3.97 µM (active); in [18], 213 nM (active).
As to `COC(=O)C(C)Oc1ccc(Oc2ccc(Cl)cc2Cl)cc1` (stereo not drawn), the result in [1], in assay [2], in assay [3], in assay [4], in assay [5] and in assay [6] was inactive. Also, the result in assay [7], in assay [8], in assay [9], in assay [10], in assay [11] and in assay [12] was inactive. The outcome in [13], in [14], in assay [15], in assay [16], in assay [17] and in assay [18] was inactive. Besides, the result in [19] and in assay [20] was inactive. Moreover, the AC50 in [2] is 32.6 µM (active).
For `C=CCC1=C(C)[C@@H](OC(=O)[C@@H]2[C@@H](C=C(C)C)C2(C)C)CC1=O`, the result in assay [1], in [2], in assay [3], in assay [4], in [5] and in assay [6] was inactive. For the same molecule, the outcome in assay [8], in assay [9], in assay [10], in [11], in assay [12] and in assay [13] was inactive. The outcome in [14], in assay [16] and in assay [17] was inactive. Also, the AC50 is 20 µM (active) in assay [7], 32.6 µM (active) in [15], 30900 nM (active) in assay [18] and 32.4 µM (active) in [19].
